Source: PubChem (National Center for Advancing Translational Sciences (NCATS))
Hits are enriched below; roughly 2.3% of the tested compounds scored in any of these assays.
Pol kappa inh – qHTS for Inhibitors of Polymerase Kappa; purified Pol kappa, fluorescent DNA synthesis assay, 10 min; Potency, µM (highest dose often 107 µM), without a hit: top-dose activity, negative = inhibition, hits mostly inhibitors; 400,000 tested, 0.53% active; note: % is set by controls: 0 for no effect and ±100 for the full control effect
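10 nM Pol kappa preincubated 15 min at room temperature with compounds, then reaction started with substrate at 50 nM final. Fluorescence read kinetically at 0 and 10 min; buffer-only wells served as negative control.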
Pol eta inh – qHTS for Inhibitors of Polymerase Eta | recombinant Pol eta, fluorescent DNA replication assay | Potency, µM (series often up to 114 µM), for the others: at the highest dose activity change, negative = inhibition, usual class: inhibitors | 390,000 tested, 1.2% active; note: % is set by controls: 0 for no effect and ±100 for the full control effect
Target sequence (Q9Y253 whole entry, looked up): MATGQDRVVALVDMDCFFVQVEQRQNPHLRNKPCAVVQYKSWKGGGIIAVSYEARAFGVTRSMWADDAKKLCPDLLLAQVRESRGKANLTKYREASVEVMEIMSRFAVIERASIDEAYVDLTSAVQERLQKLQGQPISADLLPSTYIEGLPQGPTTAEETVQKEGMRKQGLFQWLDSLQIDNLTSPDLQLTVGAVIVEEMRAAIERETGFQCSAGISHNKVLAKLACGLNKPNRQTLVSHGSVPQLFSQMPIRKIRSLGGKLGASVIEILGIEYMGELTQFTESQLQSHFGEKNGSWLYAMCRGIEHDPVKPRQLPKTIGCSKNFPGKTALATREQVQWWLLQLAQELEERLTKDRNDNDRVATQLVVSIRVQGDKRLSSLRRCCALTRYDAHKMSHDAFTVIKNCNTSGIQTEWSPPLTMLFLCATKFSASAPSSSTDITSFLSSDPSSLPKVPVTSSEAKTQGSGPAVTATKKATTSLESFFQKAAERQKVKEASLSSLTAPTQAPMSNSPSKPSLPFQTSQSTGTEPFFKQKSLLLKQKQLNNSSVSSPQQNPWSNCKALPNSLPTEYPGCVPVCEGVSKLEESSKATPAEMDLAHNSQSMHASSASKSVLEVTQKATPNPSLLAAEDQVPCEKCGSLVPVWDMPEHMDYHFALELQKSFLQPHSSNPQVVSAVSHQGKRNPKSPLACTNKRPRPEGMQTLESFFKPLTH
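Pol eta (10 nM) was preincubated with compounds for 15 min at room temperature, after which fluorescent replication substrate (50 nM final) was added to start the reaction. Fluorescence was read kinetically at 0 and 10 min.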
WRN inhibitor – qHTS for Inhibitors of WRN Helicase; AID 651768, 2012; Potency, µM (doses to about 114 µM), inactives show top-dose activity change, negative = inhibition, hits mostly inhibitors; 360,000 tested, 0.46% active; Bifunctional 3'-5' exonuclease/ATP-dependent helicase WRN (Homo sapiens), Q14191; WRN helicase unwinding, fluorescent forked duplex, kinetic; note: % is set by controls: 0 for no effect and ±100 for the full control effect; nearly all actives have a fitted effect of over 55% in size
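Primary qHTS, 1536-well format. 20 nM WRN + compound, 15 min RT; start with 100 nM forked fluorophore/quencher duplex, 2 mM ATP (final); kinetic read ex 525/em 598 nm.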
POLI inh – qHTS for Inhibitors of Polymerase Iota; Potency, µM (top dose mostly 115 µM), inactives show at the top dose activity, negative = inhibition, actives largely listed as inhibitors; DNA polymerase iota (Homo sapiens), Q9UNA4; Pol iota fluorescent replication assay, 10 min; AID 588590, 2011; 390,000 tested, 1% active
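Pol iota at 10 nM preincubated 15 min with compounds at room temperature; reaction started with fluorescent substrate, 50 nM final. Fluorescence read kinetically at 0 and 10 min; buffer-only wells as negative control.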
Pol beta inh – qHTS Assay for Inhibitors of DNA Polymerase Beta | P06746 | Pol beta primer extension/strand displacement, fluorescence kinetic | Potency, µM (series often up to 114 µM), without a hit: at the top dose activity change, negative = inhibition, usual class: inhibitors | 340,000 tested, 1.3% active | AID 485314, 2010; note: % is set by controls: 0 for no effect and ±100 for the full control effect
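Enzyme-only controls used 10 nM Pol beta; buffer lacking enzyme served as negative control. Compound preincubated 15 min, then 50 nM substrate added; 0 and 10 min reads at room temperature.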
Numbers without * were called inactive; ? = inconclusive; · = not tested or not shown; ! = repeats disagree; [ ] = remark or other dose. Calls come from the whole dose curve; as a rule, active = well fitted curve in the direction sought with a large enough effect; inconclusive = small, poorly fitted or top-dose-only effect, or another doubt; inactive = no such curve, though single readings can be large; an effect the other way counts as inactive or inconclusive. Potency is the fitted concentration of half-maximal effect.

SMILES	Pol kappa inh	Pol eta inh	WRN inhibitor	POLI inh	Pol beta inh
Cc1cc(C)c2c(n1)nn1c(C)c(CCC(=O)NCc3ccc(Cl)cc3)c(C)nc21	3%	-6%	·	-14%	16%
CCN(CC)c1ccc(N2C(=O)/C(=C/c3cccs3)SC2=S)cc1	-3%	0%	-4%	10%	104%
O=C(N/N=C/C=C/c1ccccc1[N+](=O)[O-])c1ccncc1	6%	-15%	5%	15%	20%
Cc1ccc(C(=O)Nc2ccc(S(=O)(=O)Nc3onc(C)c3C)cc2)cc1	-17%	·	·	4%	5%
Cc1cccc(NC(=O)C(C)SCc2nc3sc(C)c(C)c3c(=O)[nH]2)n1 (stereo unspecified)	-5%	?	?	?	?
CCOc1ccccc1-n1nnc(-c2nsc(NC(=O)c3ccc(C)cc3)n2)c1C	6%	-12%	·	9%	-7%
O=C(CSc1nc(-c2cccs2)nc2cc(=O)[nH]n12)Nc1ccccc1	?	?	·	89µM*	-21%
O=C(c1ccc2c(c1)OCCO2)N1CCN(S(=O)(=O)c2c(F)cccc2F)CC1	6%	-23%	·	29%	·
CCCCN(CCCC)CC(O)c1cc(Cl)cc2c1-c1ccc(Cl)cc1C2=Cc1ccc(Cl)cc1 (stereo unspecified)	-2%	·	·	9%	·
CC(C)c1ccc(NC(=O)c2cc3c(=O)[nH]c4ccccc4c3n2C)cc1	10%	8%	·	-6%	19%
O=C(Nc1ccc(S(=O)(=O)Nc2nccs2)cc1)c1cc(-c2ccccc2Cl)nc2ccccc12	-13%	28µM*	?	?	?
CCOC(=O)c1c(C)n(-c2ccc(C)cc2)c2c(C(C(C)=O)C(=O)O)c(Br)c(O)c(O)c12 (stereo unspecified)	-10%	-2%	-25%	14%	-6%
CCOC(=O)/C(=C\c1cccc(O)c1)c1nc2sc(C)c(C)c2c(=O)[nH]1	-9%	-20%	?	18µM*	-29%
CC(=O)N1CCc2cc(Br)cc(S(=O)(=O)N3CCC(C(=O)Nc4cccc(C)c4C)CC3)c21	-23%	-16%	·	?	45µM*
COc1ccc(NC(=O)CN(c2ccccc2)S(=O)(=O)N(C)C)cc1OC	?	45µM*	?	14µM*	40µM*
CCOC(=O)c1c(NC(=O)c2nc(S(C)(=O)=O)ncc2Cl)sc(C(C)=O)c1C	4%	79µM*	·	2%	-2%
Cc1ccc(NC2=C(N3CCOCC3)C(=O)c3ccccc3C2=O)cc1	-16%	-3%	-18%[57.1 µM]	8.9µM*	14µM*
COc1ccc(CCN2C(=O)CC(C(N)=O)SC2=Nc2ccccc2)cc1 (stereo unspecified)	-21%	?	-17%[57.1 µM]	79µM*	?
COc1ccc(-c2csc(NC(=O)CSc3nc4ccccc4c(=O)[nH]3)n2)cc1	?	?	-10%[11.6 µM]	35µM*	-29%
COc1cc(C2CC(=O)Oc3ccc(O)cc32)cc(OC)c1OC (stereo unspecified)	-17%	·	·	·	·
O=c1c2ccccc2sn1-c1ccc(Cl)c(S(=O)(=O)N2CCOCC2)c1	-14%	·	·	79µM*	·
O=[N+]([O-])c1cccc2[nH]cnc12	-5%	·	·	16%	·
N#C/C(=C(/O)c1ccco1)c1nc2ccccc2s1	-20%	15%	-6%	53%	-14%
Cc1cccc(NC(=O)c2cc(-c3ccco3)nc3ccccc23)n1	-4%	-17%	-36%	-6%	20%
CCCN1CN=C(Nc2nc3ccccc3o2)NC1	3%	-16%	-6%	58%	-7%
SMILES	Pol kappa inh	Pol eta inh	WRN inhibitor	POLI inh	Pol beta inh
Cc1ccc(-n2c(CCC(=O)O)ccc2-c2cccs2)cc1Cl	2%	1%	·	?	2.5µM*
COc1cc(/C=C2\SC(=O)N(Cc3ccc(Cl)cc3)C2=O)cc([N+](=O)[O-])c1O	-18%	79µM*	-6%[11.6 µM]	?	8%
CSc1cccc(NC(=O)N2CCN(S(=O)(=O)c3ccc4c(ccn4C)c3)CC2)c1	-1%[60.1 µM]	-8%	·	0%	-10%
Cc1ccccc1-c1cc2c(nn1)-c1ccccc1C2=O	-6%	-14%	-9%	16µM*	-2%
COc1ccccc1CNc1nccn(-c2ccccc2)c1=O	-1%[60.1 µM]	0%	·	16%	21%
Cc1cn(C)c(CC(=O)N2CCN(c3cccc(C(F)(F)F)c3)CC2)c1C(=O)O	5%[60.1 µM]	-9%	·	89µM*	1%
CCN(CC)c1nc(N)c2c(N)n(-c3ccccc3C)c(=S)c(C#N)c2c1C#N	?	45µM*	?	?	10%
CCc1ccc(NC(=O)c2cc(=O)c3ccc(C)c(C)c3o2)cc1	-32%	-9%	·	-12%	8%
O=C(OC1CCOC1=O)c1ccccc1C(=O)c1ccc(Cl)c([N+](=O)[O-])c1 (stereo unspecified)	-37%	50µM*	-6%	40µM*	·
COc1cccc(/C=N/NC(=O)c2ccc3nc[nH]c3c2)c1	-4%	5%	3%	-23%	?
Cn1cnc(S(=O)(=O)N2CCC(C(=O)Nc3ccc(Cl)c(C(F)(F)F)c3)CC2)c1	-2%[60.1 µM]	-28%	·	45%	0%
CCOC(=O)C(C)N1C(=O)S/C(=C/c2cc(C)n(-c3ccncc3)c2C)C1=O (stereo unspecified)	-5%	-9%	-4%	56%	5%
O=C(N/N=C/c1ccoc1)c1ccc(Br)cc1	-11%	-4%	-3%	?	40µM*
CCC1=NN2C(=N)/C(=C\c3cccn3-c3ccc(OC)cc3)C(=O)N=C2S1	-10%	-19%	-3%	?	0%
O=C(Nc1ccc(S(=O)(=O)Nc2ncccn2)cc1)C1=COCCO1	-25%	?	-32%	50µM*	·
COc1ccc(-c2csc(NC(=S)NC(=O)c3cccs3)n2)cc1Br	-6%	-8%	-36%	99%	0%
COc1ccc(CNC(=O)CSc2ncc(S(=O)(=O)c3ccc(Br)cc3)c(=O)[nH]2)cc1	-13%	-11%	·	-20%	17%
CC(=O)c1cccc(CN2CCCC(C(=O)Nc3ccc(-c4ccco4)cc3)C2)c1 (stereo unspecified)	-6%	?	-2%	45µM*	-2%
CCOc1cc(/C=C2/C(=N)N3C(=NC2=O)SN=C3S(=O)(=O)CC)ccc1OC(=O)c1ccco1	4%	79µM*	-10%	?	-9%
Cc1ccc(S(=O)(=O)N2CCN(c3nc(-c4cncn4C)nc4ccccc34)CC2)cc1	-23%	·	·	-15%	·
O=C(Nc1ccc(NC(=S)NC(=O)c2cccs2)cc1)c1ccco1	?	79µM*	?	35µM*	?
CCCCN(c1ccccc1)c1ncnc2c1cnn2-c1ccc(Cl)cc1	-4%[60.1 µM]	1%	·	-4%	0%
Cc1ccccc1CSc1nnc(NC(=O)Cc2cccs2)s1	-25%	?	-31%	101%	22µM*
COc1ccc(-n2nc3cc(N)c(Br)cc3n2)cc1	-9%	-15%	-23%	178%	3%
CCN(CC)c1nc(C#N)nc(N2CCOCC2)n1	-10%	·	·	-8%	·
SMILES	Pol kappa inh	Pol eta inh	WRN inhibitor	POLI inh	Pol beta inh
Cc1ccc(Sc2ccccc2CN(C)C)c(N)c1	8%[60.1 µM]	·	·	·	·
CC(C)c1ccc(/C=C2\SC(=O)N(CC(=O)NC3CCS(=O)(=O)C3)C2=O)cc1 (stereo unspecified)	-16%	50µM*	-3%[11.6 µM]	16µM*	?
CCOc1ccc(Nc2c3ccccc3nc3ccccc23)cc1	-16%	1%	?	1%	20µM*
O=C(O)Cc1ccc(C(=O)CSc2ccccc2)s1	?	20µM*	?	25µM*	16µM*
CC(=O)N(C)C	-2%[60.1 µM]	·	·	·	·
COc1ccccc1/C=C/C=N/NC(=O)c1ccc2nc[nH]c2c1	·	·	·	·	35µM*
